From PubChem
BLM helicase inh – inhibitors of human Bloom syndrome helicase BLM. P54132. recombinant BLM DNA unwinding, fluorescence dequenching. Potency, µM (doses to about 56.1 µM), without a hit: at the top dose activity change, negative = inhibition, usual class: inhibitors. 350,000 tested, 0.2% active. AID 2528;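 also: plate controls were vehicle for no effect and no enzyme for full effect; nearly all actives have a fitted effect of over 35% in size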
TDP1 inh – inhibitors of human tyrosyl-DNA phosphodiesterase TDP1; recombinant TDP1, AlphaScreen DNA substrate cleavage; Potency, µM (doses to about 130 µM), without a hit: top-dose activity change, negative = inhibition, hits mostly inhibitors; 350,000 tested, 0.28% active; also: nearly all actives have a fitted effect of over 40% in size
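Signal: AlphaScreen proximity between streptavidin donor and anti-FITC acceptor beads on intact substrate. Reaction: Tdp1 1 nM, substrate 15 nM final, 5 min RT after 15 min compound preincubation.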
RECQ1 inh – blocks DNA unwinding by human RECQ1 | RECQ1 DNA unwinding, red fluorescence kinetic read | Potency, µM (highest dose often 57.3 µM), for the others: at the highest dose activity, negative = inhibition, most hits filed as inhibitors | 240,000 tested, 0.54% active;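 also: plate controls were vehicle for no effect and no enzyme for full effect; nearly all actives have a fitted effect of over 30% in size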
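50 nM RECQ1T1 preincubated 15 min with compound in Tris pH 8.0 buffer with MgCl2, DTT, Tween-20 and 2.5 ug/ml poly(dI-dC); started with 200 nM TAMRA/BHQ-2 forked duplex and 2 mM ATP. Unwinding read as fluorescence (525/598 nm), two reads 2 h apart.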
FEN1 inh – inhibitors of human flap endonuclease 1. Recombinant FEN1 flap cleavage, fluorescence, 15 min. Potency, µM (highest dose often 114 µM), for inactives: at the highest dose activity change, negative = inhibition, most hits filed as inhibitors. 390,000 tested, 0.35% active. AID 588795; also: nearly all actives have a fitted effect of over 65% in size
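Potency values derive from four-parameter Hill fits of normalized qHTS data. The reaction used 10 nM FEN1 preincubated 15 min at room temperature with compound, then 50 nM DNA substrate, read at 0 and 15 min.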
APE1 inh – APE1 (human) endonuclease inhibition. recombinant APE1, TAMRA/BHQ-2 abasic DNA cleavage fluorescence. 350,000 tested, 0.35% active. P27695. Potency, µM (doses to about 65.8 µM), for inactives: at the top dose activity change, negative = inhibition, actives largely listed as inhibitors;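 also: plate controls were vehicle for no effect and reference inhibitor for full effect; nearly all actives have a fitted effect of over 55% in size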
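Quantitative HTS: incision of a TAMRA/BHQ-2 double-stranded substrate bearing a tetrahydrofuran abasic site by 0.75 nM APE1 raises fluorescence. Substrate 50 nM final, added after 15 min compound preincubation at room temperature; progress as third-minus-first kinetic read difference.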
* = called active by the depositor; i = inactive; u = inconclusive; x = not tested or not shown. An excerpt weighted towards active compounds, which were near 0.92% of everything screened. Calls follow the shape of the dose curve; as a rule, active = well fitted curve in the direction sought with a large enough effect; inconclusive = small, poorly fitted or top-dose-only effect, or another doubt; inactive = no such curve, though single readings can be large; an effect the other way counts as inactive or inconclusive. Unless noted, % is scaled to controls: 0 for no effect and ±100 for the full control effect; potency is read from the fitted curve at half-maximal effect.

SMILES	BLM helicase inh	TDP1 inh	RECQ1 inh	FEN1 inh	APE1 inh
Cc1ccc(CSc2nnc(-c3cccc4ccccc34)o2)cc1	x	45µM*	x	10%	8%
O=C(Nc1cc(Cl)ccc1Cl)c1cc([N+](=O)[O-])cc(Br)c1O	x	2%	x	50µM*	x
COc1ccc(NC(=O)Cc2ccc(NC(=O)N3CCCCc4ccccc43)cc2)c(OC)c1	-3%	8%	x	9%	x
O=C(O)c1cccc(-n2sc3ccccc3c2=O)c1	x	0%	x	20µM*	-7%
COc1ccc(CN(Cc2ccccc2)C(=O)c2ccccc2N)cc1COc1ccc(NC(C)=O)cc1	x	1%	x	x	x
CN(C)c1ccc2c(O)cc(=O)n(C)c2c1	-7%	-2%	1%	u	16%
COC(=O)C1CCN(C(=O)COC(=O)c2cc(-c3ccccc3)nc3ccc(OC)cc23)CC1	x	28µM*	x	-15%	u
CC(C)(C)n1ncc2c(=O)n(Cc3ccccc3Cl)cnc21	x	x	x	9%	1%
c1nc(NCc2ccc3c(c2)OCO3)c2cc(-c3ccc4c(c3)OCCO4)ccc2n1	x	5%	x	u	-2%
Cn1c2cc(B(O)O)sc2c2cnn(Cc3c(F)cccc3F)c(=O)c21	x	x	x	x	21µM*
C[n+]1cc2c3c(ccc2c2ccc4cc5c(cc4c21)OCO5)OCO3	-2%	14%	1%	11µM*	1%
CCOC(=O)C1CCCN(S(=O)(=O)c2ccc(N3CCCCS3(=O)=O)cc2)C1 (configuration not stated)	2%	1%	x	24%	x
CC1=CN2C(=N)/C(=C/c3ccco3)C(=O)N=C2S1	-7%	0%	-26%	3%	7%
CN(CCCC1CCCC1)C(=O)c1cc(COc2c(F)cccc2F)on1	-16%	79µM*	x	u	-40%
C#CCOCCOCCOCCNc1nc(N2CCN(C(=O)[C@H](C(C)C)n3cc(CCO)nn3)CC2)nc(N2CCN(C(=O)[C@H](Cc3ccc(O)cc3)n3cc(CCO)nn3)CC2)n1	x	x	x	-16%	x
O=C(NN=C1CCCC1)c1cc(O)cc(O)c1	-7%	18µM*	x	-26%	11µM*
COC(=O)COc1ccc2oc(=O)cc(-c3cc4cccc(OC)c4o3)c2c1	-27%	45µM*	x	10%	-45%
Cc1ccc(NC(=O)CSc2nc(-c3ccco3)nc3cc(=O)[nH]n23)cc1	-7%	0%	x	-14%	x
COC(=O)c1ccc(Nc2ncnc3c2cnn3C)cc1	-20%	8%	x	2%	x
Cc1ccccc1N(C)C1=N[S+](=O)([O-])c2ccccc21	x	1%	x	x	x
COCCNC(=O)c1onc(CSc2ccc(C)c(C)c2)c1C(=O)O	-2%	1%	-8%	2%	0%
C[N+](C)(C)c1ccc(/C=C/c2ccnc3ccccc23)cc1	x	x	x	45µM*	x
CN(C)c1ccc2cc(S(=O)(=O)O)cc(O)c2c1	x	x	x	50µM*	x
O=S(=O)(NCCNc1nc(-c2ccco2)nc2ccccc12)c1ccccc1	x	3%	x	x	x
Cc1cccn2c(=O)c3cc(S(=O)(=O)c4ccccc4)c(=N)n(Cc4ccco4)c3nc12	28µM*	1%	i	4%	-1%
NC(=O)[C@H]1CC2(CC(c3cccc(NC(=O)[C@H]4CCC(=O)N4)c3)=NO2)CN1C(=O)c1ccccc1 (some centres not stated)	-7%	14µM*	i	79µM*	u
Cc1ccc(-c2ccc(=O)n(CCC(=O)NCCc3ccccc3)n2)cc1	3%	10%	x	-9%	x
O=C(c1ccc(-n2cccn2)cc1)N1CCc2c([nH]c3ccccc23)C1c1ccccn1 (configuration not stated)	13µM*	3%	6%	0%	0%
CC(=O)N1CCOc2cc(S(=O)(=O)Nc3cccc(C(F)(F)F)c3)c(Cl)cc21	-1%	11µM*	x	2%	45%
